# Pol beta inh: blocks human DNA polymerase beta activity | Pol beta primer extension/strand displacement, fluorescence kinetic | Potency, µM (highest dose often 114 µM), inactives show at the highest dose activity change, negative = inhibition, most hits filed as inhibitors | hit rate 1.3% among 340,000; further: potency means the concentration at half of the fitted maximal effect; on the % scale 0 is the no-effect control and ±100 the full control effect
#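 Homogeneous kinetic assay of primer extension and strand displacement by 10 nM Pol beta, preincubated 15 min at room temperature with compound before 50 nM substrate (final) was added. Read at 0 and 10 min; four-parameter Hill fit.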
# Pol iota inh: DNA polymerase iota (human) inhibition | Q9UNA4 | Pol iota fluorescent replication assay, 10 min | Potency, µM (titrated, usually from 115 µM), for the others: at the highest dose activity, negative = inhibition, most hits filed as inhibitors | hit rate 1% among 390,000 | AID 588590; further: potency means the concentration at half of the fitted maximal effect
#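 Fluorescent replication assay read twice, at 0 min and 10 min after adding 50 nM (final) substrate. Enzyme (10 nM) and compounds were first incubated 15 min at room temperature; enzyme-free buffer wells were negative controls.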
# FEN1 inh-1: blocks human flap endonuclease 1 | Recombinant FEN1 flap cleavage, fluorescence, 15 min | Potency, µM (series often up to 114 µM), without a hit: at the highest dose activity change, negative = inhibition, hits mostly inhibitors | hit rate 0.35% among 390,000 | AID 588795; further: potency means the concentration at half of the fitted maximal effect; on the % scale 0 is the no-effect control and ±100 the full control effect; nearly all actives have a fitted effect of over 65% in size
#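 Read-out was taken twice, immediately and after 15 min, following addition of 50 nM substrate to 10 nM FEN1 that had sat with test compound for 15 min at room temperature. Curves came from a four-parameter Hill model.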
# Pol kappa inh-1: inhibitors of human DNA polymerase kappa; Q9UBT6; purified Pol kappa, fluorescent DNA synthesis assay, 10 min; Potency, µM (series often up to 107 µM), without a hit: at the top dose activity, negative = inhibition, usual class: inhibitors; hit rate 0.53% among 400,000; further: potency means the concentration at half of the fitted maximal effect; on the % scale 0 is the no-effect control and ±100 the full control effect
#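 First, compounds were pin-transferred onto 10 nM Pol kappa. After 15 min at room temperature, substrate was added to 50 nM final. Fluorescence was then measured kinetically at 0 and 10 min.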
# WRN inhibitor: inhibitors of human WRN helicase. Potency, µM (titrated, usually from 114 µM), without a hit: top-dose activity change, negative = inhibition, most hits filed as inhibitors. hit rate 0.46% among 360,000. Q14191. AID 651768. WRN helicase unwinding, fluorescent forked duplex, kinetic; further: potency means the concentration at half of the fitted maximal effect; on the % scale 0 is the no-effect control and ±100 the full control effect; nearly all actives have a fitted effect of over 55% in size
#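 Kinetic fluorescence helicase assay: unwinding of a quenched forked DNA duplex (100 nM final) with 2 mM ATP final raises red fluorescence (525/598 nm). Compounds sat 15 min at room temperature with 20 nM WRN beforehand.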
# Pol eta inh-1: inhibitors of human DNA polymerase eta. AID 588591. recombinant Pol eta, fluorescent DNA replication assay. hit rate 1.2% among 390,000. Potency, µM (top dose mostly 114 µM), for the others: at the top dose activity change, negative = inhibition, usual class: inhibitors; further: potency means the concentration at half of the fitted maximal effect; on the % scale 0 is the no-effect control and ±100 the full control effect
# Target sequence (Q9Y253 whole entry, looked up): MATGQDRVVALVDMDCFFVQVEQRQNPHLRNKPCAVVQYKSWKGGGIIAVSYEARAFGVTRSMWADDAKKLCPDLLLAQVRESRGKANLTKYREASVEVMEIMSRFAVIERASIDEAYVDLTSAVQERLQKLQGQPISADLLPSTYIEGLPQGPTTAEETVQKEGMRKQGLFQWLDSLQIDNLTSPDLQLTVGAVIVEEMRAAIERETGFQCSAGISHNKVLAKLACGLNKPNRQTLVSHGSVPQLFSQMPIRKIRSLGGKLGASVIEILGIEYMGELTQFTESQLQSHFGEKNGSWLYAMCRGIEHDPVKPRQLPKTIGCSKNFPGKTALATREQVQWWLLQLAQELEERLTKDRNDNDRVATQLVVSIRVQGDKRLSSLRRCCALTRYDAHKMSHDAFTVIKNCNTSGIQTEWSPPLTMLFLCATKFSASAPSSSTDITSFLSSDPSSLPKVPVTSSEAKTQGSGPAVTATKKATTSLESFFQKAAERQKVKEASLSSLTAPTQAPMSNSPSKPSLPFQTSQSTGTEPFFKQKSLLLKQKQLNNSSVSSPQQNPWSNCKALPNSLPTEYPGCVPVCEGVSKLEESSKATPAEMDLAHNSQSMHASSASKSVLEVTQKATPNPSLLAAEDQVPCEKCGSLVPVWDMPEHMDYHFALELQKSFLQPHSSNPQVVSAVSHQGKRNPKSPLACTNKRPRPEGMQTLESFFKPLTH
#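 Pol eta at 10 nM preincubated with compounds 15 min at room temperature; reaction started with fluorescent substrate (50 nM final) and read kinetically at 0 and 10 min.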
# GALK inh confirm: galactokinase (human) inhibition, confirmation | shares compounds with Pol eta inh-1 | purified GALK, Kinase-Glo ATP depletion luminescence | Potency, µM (series often up to 115 µM), for inactives: top-dose activity, negative = inhibition, most hits filed as inhibitors | hit rate 70% among 150 | AID 2015
# GALK redox cs: counter-screen for GALK inhibitors: redox cycling H2O2 generation; shares compounds with Pol eta inh-1; Phenol red-HRP H2O2 redox cycling, absorbance 600 nm; Potency, µM (doses to about 115 µM), for the others: top-dose activity change, negative = H2O2 signal, usual class: inhibitors; hit rate 40% among 150
# HEK293 tox: HEK-293 cytotoxicity, GALK inhibitor secondary | AID 2547 | Potency, µM (top dose mostly 46.1 µM), for the others: at the top dose activity change, negative = cytotoxicity, usual class: inhibitors | shares compounds with Pol eta inh-1 | HEK-293 viability, ATP luminescence (CellTiter-Glo), 24/48 h | hit rate 10% among 170; further: potency means the concentration at half of the fitted maximal effect; on the % scale 0 is the no-effect control and ±100 the full control effect
# Pol kappa inh-2: Pol kappa (human) inhibition, cherry-pick confirmation | shares compounds with Pol eta inh-1 | hit rate 76% among 920 | Potency, µM, hits mostly inhibitors | purified Pol-kappa, fluorescent strand-displacement substrate; further: potency means the concentration at half of the fitted maximal effect
# Pol eta inh-2: Pol eta (human) inhibition, cherry-pick confirmation. shares compounds with Pol eta inh-1. Pol eta primer extension, TAMRA/BHQ fluorescence, 10 min. Potency, µM, usual class: inhibitors. hit rate 64% among 2,600. AID 720502; further: potency means the concentration at half of the fitted maximal effect
# FEN1 inh-2: confirmation of human FEN1 inhibitors. shares compounds with FEN1 inh-1. FEN1 flap cleavage, TAMRA/BHQ2 fluorogenic DNA substrate. AID 720498. Potency, µM, actives largely listed as inhibitors. hit rate 79% among 880; further: potency means the concentration at half of the fitted maximal effect; nearly all actives have a fitted effect of over 60% in size
# * marks the source's active call; other numbers are inactive results; u = inconclusive; x = not tested or not shown; [ ] = another dose, or the depositor's remark. Most compounds without a hit are left out; they make up all but 2.4% or so of the library. The call rests on the fitted dose curve; in most records, active means well fitted curve in the direction sought with a large enough effect; inconclusive means small, poorly fitted or top-dose-only effect, or another doubt; inactive means no such curve, though single readings can be large; an effect the other way counts as inactive or inconclusive.
SMILES,Pol beta inh,Pol iota inh,FEN1 inh-1,Pol kappa inh-1,WRN inhibitor,Pol eta inh-1,Pol eta inh-2,others
CCOC(=O)N/N=C(C)/C=C/c1ccco1,14%,11%,0%,5%,7%,-12%,x,
O=C1C(=Cc2cccs2)C(=O)c2ccccc21,10%,-25%,1%,-21%,-19%,-4%,x,
O=C1c2ccccc2-c2nc3ccccc3cc21,13%,90%,-22%,-5%,-1%,-3%,x,
CSCC[C@H](NC(=O)[C@H](Cc1c[nH]c2ccccc12)NC(=O)CCNC(=O)OC(C)(C)C)C(=O)N[C@@H](CC(=O)O)C(=O)N[C@@H](Cc1ccccc1)C(N)=O,x,x,x,16%[60.1 µM],x,x,x,
O=C1NC(=Nc2ccccc2Cl)S/C1=C\c1cc([N+](=O)[O-])ccc1O,u,35µM*,u,u,-27%,79µM*,x,Pol kappa inh-2=u;FEN1 inh-2=u
CS(=O)(=O)c1ccccc1NC(=O)COc1ccccc1C(=O)Nc1ccccc1,x,u,-2%,-29%,x,x,x,
COc1cccc(-n2c(C)cc(/C=C3/C(=N)N4C(=NC3=O)SN=C4S(C)(=O)=O)c2C)c1,4%,u,-15%,-26%,-18%[57.1 µM],18µM*,u,
O=C(N/N=C/c1cc(Br)c(O)c(Br)c1)c1cc2c(ccc3ccccc32)o1,u,u,56µM*,20µM*,35µM*,18µM*,85*,FEN1 inh-2=43*
CC[n+]1c(/C=C/c2ccc(OC(C)=O)c(OC)c2)ccc2ccccc21,11%,11%,u,6%,-6%,-9%,x,
COc1ccc(O)c(/C=N/NC(=S)Nc2cccc(S(=O)(=O)N(C)C)c2)c1,-2%,11%,-24%,-14%,-22%,-9%,x,
O=C(O)CN1C(=O)/C(=C\c2cc(Br)ccc2OCc2ccc([N+](=O)[O-])cc2)SC1=S,28µM*,40µM*,u,71µM*,u,28µM*,u,Pol kappa inh-2=27*;FEN1 inh-2=85*
O=C(O)c1cccc(-c2ccc(/C=N/Nc3nn[nH]n3)o2)c1,u,27%,-15%,u,-19%,u,67*,
O=C(O)c1cc(NS(=O)(=O)c2ccc(NCc3ccccc3)c([N+](=O)[O-])c2)cc(C(=O)O)c1,-20%,-11%,9%,-24%,-9%[11.6 µM],16µM*,x,Pol kappa inh-2=u
COc1ccc(Cl)cc1NC(=O)c1c(NCc2ccc(C)o2)sc2c1CCCCC2,-2%,u,-18%,-7%[60.1 µM],x,u,u,Pol kappa inh-2=u
COc1cc(/C=C2/C(=N)N3N=C(C(C)C)SC3=NC2=O)ccc1OS(=O)(=O)c1ccccc1,0%,u,0%,-13%,-8%,u,x,
Cc1noc(NS(=O)(=O)c2ccc(NC(=O)CSc3nnc4c(n3)[nH]c3ccccc34)cc2)c1C,u,u,-1%,u,89µM*,25µM*,24*,
O=C(NN1C(=O)/C(=C/c2ccc(O)cc2)SC1=S)c1cccc(O)c1,-15%,u,-3%,-26%,-8%[11.6 µM],3%,x,FEN1 inh-2=u
COc1cccc(-n2ccnc2SCC(=O)Nc2ccc(Cl)c(Cl)c2)c1,25%,-7%,-11%,-2%[60.1 µM],x,-9%,x,
Cc1ccc(-c2nnc3c4ccccc4c(C)nn23)cc1NC(=O)CN1CCOCC1,-3%,x,x,x,x,x,x,
O=C(O)c1cc(Cl)ccc1-c1ccc(/C=C/c2cc(C(F)(F)F)[nH]c(=O)n2)o1,-30%,u,u,u,u,50µM*,38*,FEN1 inh-2=60*
Nc1nc(NCc2ccc(Cl)cc2Cl)c2[nH]cnc2n1,x,-9%,-8%,-1%,x,x,x,
O=C(O)c1cc(-c2ccco2)nc2cc3ccccc3cc12,11µM*,u,-19%,79µM*,u,20µM*,76*,
CCCCC(=O)O[C@]1(C(=O)CO)CCC2C3CCC4=CC(=O)CCC4(C)C3C(O)CC21C (stereo partly specified),x,x,x,0%[19.4 µM],x,x,x,
Cc1ccc(CCNC(=O)c2c[nH]c3ccc(S(=O)(=O)Nc4ccc(C)cc4C)cc3c2=O)cc1,u,u,3%,-14%[60.1 µM],x,50µM*,u,
O=C(Nc1ccc(C(=O)O)cc1)/C(=C\c1ccc2c(c1)OCO2)NC(=O)c1ccccc1,-1%,-14%,4%,-11%,-11%,7%,x,
SMILES,Pol beta inh,Pol iota inh,FEN1 inh-1,Pol kappa inh-1,WRN inhibitor,Pol eta inh-1,Pol eta inh-2,others
O=C(Nc1ccc(O)c2c(=O)cc(-c3ccccc3Cl)oc12)c1cc(Cl)cc(Cl)c1,x,13%,11%,-26%,x,x,x,
O=C(/C=C/c1ccc(NC(=O)c2ccccc2-c2ccccc2C(=O)O)cc1)c1ccccc1,-25%,u,-2%,-25%,u,11µM*,30*,
C=C(C)C(=O)OCCOC(=O)C(=C)C,x,x,x,-10%[60.1 µM],x,x,x,
CCOC(=O)C1=C(COC(=O)c2ccc([N+](=O)[O-])s2)NC(=O)NC1C (stereo unspecified),x,50µM*,u,u,25%,40µM*,u,FEN1 inh-2=4.3*
O=[N+]([O-])c1ccc2c([N+](=O)[O-])ccc3c2c1CC3,x,x,x,x,0%[11.6 µM],14µM*,76*,FEN1 inh-2=u
CC(=O)N1CCOc2ccc(S(=O)(=O)NCCc3ccc(S(N)(=O)=O)cc3)cc21,-13%,-1%,16%,-17%,-3%,0%,x,
CN(C)CCCN(C(=O)c1cc2cc([N+](=O)[O-])ccc2s1)c1nc2cc3c(cc2s1)OCCO3,x,-10%,u,u,u,u,x,Pol kappa inh-2=60*

# Source: PubChem BioAssay (National Center for Advancing Translational Sciences (NCATS))
